IP6K1 inh: Primary qHTS assay for small molecule inhibitors of Inositol hexaphosphate kinase 1 (IP6K1); IP6K1 kinase, ADP-Glo luminescence, 2 h; stronger effect = lower value; activity change, % (series mostly up to about 58 µM); hit rate 0.81% among 140,000; Inositol hexakisphosphate kinase 1 (Homo sapiens), Q92551; AID 1645851, 2021; in the data active means activity change below about -25%; further: on the % scale 0 is the no-effect control and ±100 the full control effect
Target sequence (Q92551 whole entry, looked up): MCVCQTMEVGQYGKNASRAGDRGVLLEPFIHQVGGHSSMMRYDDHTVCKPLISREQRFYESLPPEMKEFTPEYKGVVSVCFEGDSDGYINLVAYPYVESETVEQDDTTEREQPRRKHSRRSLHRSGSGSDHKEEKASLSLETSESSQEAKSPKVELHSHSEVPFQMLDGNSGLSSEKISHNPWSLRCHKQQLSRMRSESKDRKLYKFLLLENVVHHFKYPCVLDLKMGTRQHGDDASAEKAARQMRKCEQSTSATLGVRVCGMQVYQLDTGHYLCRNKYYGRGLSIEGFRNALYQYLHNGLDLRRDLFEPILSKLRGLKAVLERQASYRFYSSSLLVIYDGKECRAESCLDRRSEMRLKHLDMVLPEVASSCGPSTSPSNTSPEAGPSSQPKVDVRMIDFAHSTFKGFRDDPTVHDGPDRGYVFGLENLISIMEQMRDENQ
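ADP-Glo luminescence measures ADP made by human IP6K1 during a 2 h RT reaction with ATP/IP6 (mix at 1.3 mM/130 uM); top library doses 57.5 and 19.1 uM final.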
KDM5B inhibitor: Primary screen for KDM5B Histone Demethylases FDH-coupled qHTS; Lysine-specific demethylase 5B (Homo sapiens), Q9UGL1; KDM5B demethylase, FDH-coupled NADH fluorescence (FDH is formaldehyde dehydrogenase); Potency, µM (titrated, usually from 57.7 µM), actives largely listed as inhibitors; hit rate 2.6% among 220,000; AID 1347165, 2019; active means well fitted inhibition curve with a large enough effect; inconclusive means small, poorly fitted or top-dose-only effect; inactive means no such curve, though single readings can be large or run the other way; further: potency means the concentration at half of the fitted maximal effect; 0% is about no effect; nearly all actives have a fitted effect of over 70% in size
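qHTS format, multiple compound concentrations. Buffer 50 mM HEPES pH 7.5/0.01% Tween-20; 200 nM KDM5BΔAP final; 10 min compound preincubation; substrate-mix levels 12.5 µM peptide, 25 µM α-KG, 0.25 mM NAD⁺; 30 min RT; ΔRFU.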
Numbers without * were called inactive; i = inactive; u = inconclusive; x = not tested or not shown. In the library only some 2.8% were active in any assay of this set; here they are far more common.

SMILES	IP6K1 inh	KDM5B inhibitor
Cc1noc(C)c1-c1cc2c(cc(C)n2C)c(-c2ccc(CO)cc2)n1	-2	i
Cc1cccc(C(=O)N2C(C(=O)NC3CC3)COC23CCN(C(=O)C(C)(C)C)CC3)c1 (stereo not drawn)	-3	i
Cc1nc2c(c(=O)[nH]1)C(c1cc(F)cc(F)c1)CC(=O)N2 (stereo not drawn)	x	i
O=C(Nc1ccc(Br)cc1F)Nc1c(N2CCCC2)c2ccccc2oc1=O	x	i
C=CCNC(=O)CN1CCN(c2nc3ccccc3o2)CC1	x	i
O=C(NCCc1ccc(Cl)cc1)c1nc(-c2cccnc2)c2cnccn12	8	25µM*
O=C(NCc1ccc(N2CCCCC2)cc1)c1cccc2c1CCN2C(=O)C1CC1	-13	i
O=C(NCCCn1ccnc1)c1c(F)cccc1F	x	i
C=C1[C@H]2CCC3[C@]4(C)CCC[C@@](C)(C(=O)O)C4CC[C@]3(C2)[C@H]1OC(C)=O (stereo partly drawn)	0	x
Fc1ccccc1CN1CCC[C@H]1c1nc(-c2ccnc(N3CCOCC3)c2)no1	13	u
O=C(C1CCCN(c2nc3ncccc3o2)C1)N1CCOCC1 (stereo not drawn)	5	40µM*
Cc1ccc(C(=O)c2cn(CC(=O)Nc3ccc(C)cc3Cl)c3nc(C)ccc3c2=O)cc1	-9	i
O=C(O)/C=C/c1cc(Cl)ccc1OC(F)F	x	i
CCCCc1ccc(C(=O)NC(Cc2ccccc2)C(=O)O)cc1 (stereo not drawn)	x	i
O=C(Oc1ccc2oc3ccccc3c2c1)C1CCOCC1	x	i
Cc1cccc(-c2cc(C(=O)Nc3cc(C)n(C)n3)c3ccccc3n2)c1	x	i
O=C(Cc1c[nH]c2ncc(-c3ccccc3C(F)(F)F)cc12)N1CCOCC1	-7	u
Cc1cn2nc(C(=O)NC(C)c3ccc(F)cc3)cc2c(N2CCCC2)n1 (stereo not drawn)	-3	i
Cc1ccc(CC(=O)NC2CCN(c3nnc4cccc(C)n34)CC2)cc1	36	32µM*
COc1cccc(CNC(=O)Cn2ccn3nc4c(c3c2=O)CCCC4)c1	2	25µM*
Brc1ccc2oc3c(Nc4ccccc4)ncnc3c2c1	x	i
CCN1CCN(C(=O)c2ccc(-c3nnc4ccc(NC(=O)C5CCC5)cn34)cc2)CC1	-7	20µM*
CN(C)S(=O)(=O)N1CCc2c(nc3cc(-c4ccccc4)[nH]n3c2=O)C1	22	22µM*
COc1ccccc1Nc1nc(-c2ccccc2F)nc2ccccc12	0	i
Cc1ccc(C#N)c(N2CCC(c3nnc(Cn4cncn4)n3C)CC2)n1	-5	28µM*
SMILES	IP6K1 inh	KDM5B inhibitor
O=C1Nc2ccc(-c3ccccc3)cc2C(=O)N2CCN(C(=O)c3cccc(F)c3)C[C@H]12	-6	28µM*
O=C(Cc1c[nH]c2ncc(-c3ccccc3)cc12)NCC1CCOCC1	-9	u
CCOCCCNC(=O)c1c(C)noc1-c1ccc(OC)cc1	3	i
O=C(C1CCCC1)N1CCC2(CN[S+](=O)([O-])c3ccccc3N2)C1 (stereo not drawn)	-9	i
CN(Cc1cccnc1)C(=O)c1n[nH]c2c1CN(Cc1cccnc1)CC2	10	25µM*
CC(C)N(Cc1ccccc1)C(=O)COC(=O)c1cc(Br)ccc1Cl	x	i
CC(C)NC(=O)NC(=O)CN(C)C1CCCCC1	x	i
C=CCn1cc2c3c(cccc31)[C@H](CC(C)C)N[C@H](C(=O)NCCN1CCOCC1)C2	4	u
Cc1ccccc1-n1nc(C)c(CCC(=O)NCC(C)C)c1Oc1cccc(F)c1	18	22µM*
O=C(NCC(F)(F)F)C1CCN(Cc2ccccc2)CC1	x	i
COc1ccccc1N(CC(=O)N1CCC(C)CC1)S(=O)(=O)c1ccc(C)cc1	25	i
COC(=O)[C@@H]1Cc2ncn(Cc3ccc(Cl)cc3)c2CN1CCCc1ccccc1	-16	35µM*
CC(C)(C)CNc1ccc(C(=O)N2CCC(CN3CCCC3=O)CC2)cn1	41	14µM*
CN1C(=O)[C@H](OC(N)=O)[C@@H](C(=O)Nc2ccccc2)C12CCN(C(=O)c1cccc(C#N)c1)CC2	4	x
N#Cc1cccc(NC(=O)Cn2nc3n(c2=O)CCCCC3)c1	-9	u
O=C(NCc1ccccc1)N1CCC2(CC1)N(Cc1cccc(F)c1)C(=O)CS2=O (stereo not drawn)	-12	x
CNc1nccnc1-c1ccccc1S(=O)(=O)NC(C)(C)C	4	28µM*
Cc1ccc(-c2ccc3nnc(CNC(=O)c4c(F)cccc4F)n3n2)cc1	2	25µM*
COCCC(=O)N1CC2CC(C1)[C@H]1CCCC(=O)N1C2 (stereo partly drawn)	1	i
CCOC(=O)C1=C(CS(=O)(=O)c2ccc(C)c(C)c2)NC(=O)NC1c1ccccc1OCC (stereo not drawn)	18	i
O=C(CCc1cn2ccccc2n1)N[C@H]1[C@@H]2CCO[C@@H]2[C@@H]1C1CCCC1	3	28µM*
O=C(Nc1ccccc1F)C1CCN(c2nc3ccccc3o2)CC1	x	i
O=C(c1cncc(Br)c1)N1CCCC(Cc2nc(C3CCOCC3)no2)C1 (stereo not drawn)	2	32µM*
COc1cccc(C(=O)N2CCC3(CC2)CN(c2ccncn2)CC3CO)c1C (stereo not drawn)	29	i
COCCOc1cc(-c2noc([C@@H]3CCCN3Cc3ccc(NC(C)=O)cc3)n2)ccn1	-8	i
SMILES	IP6K1 inh	KDM5B inhibitor
Cc1ccncc1-c1c(C)nn2c1N(Cc1cccc(O)c1)CCC2	0	u
O=C(Cc1n[nH]c(=O)c2ccccc12)NC1CCc2ccccc21 (stereo not drawn)	x	i
OCCOCCn1cnc(-c2ccccc2)c1-c1ccc(-n2cccn2)cc1	29	32µM*
CC(C)C[C@@H]1N[C@H](C(=O)O)Cc2cn(CC3CC3)c3cccc1c23	-21	32µM*
CNCCN1C(=O)CC[C@H]2CN(C(=O)c3ccc(Cl)cn3)CC[C@H]21	6	i
COc1cccc(-c2ccc3ncn(-c4ccc(F)cc4F)c(=O)c3n2)c1	4	i
Cc1cccc(OCc2nc(C#N)c(NCCCN3CCOCC3)o2)c1	x	i
COC(=O)[C@@H]1Cc2c([nH]c3ccccc23)[C@H]2C[C@H](NCCNC(C)=O)C[C@@H](c3ccc(C(F)(F)F)cc3)N21	10	10µM*
COCCNC(=O)c1ccc2nnc(Cc3ccco3)n2c1	1	x
COc1cccc(-c2cccc(CCOc3cnc4c(ccn4CC(=O)O)c3)c2)c1	7	32µM*
Cc1ccc(-c2csc(=Nc3ccccc3)n2Cc2ccc3c(c2)OCO3)cc1C	-16	u
Cc1nc(C)c(C(=O)N2CCC3(CC2)CN(c2ncccn2)CC3CO)s1 (stereo not drawn)	-1	25µM*
CN1CCN(c2ccc(-c3nccc4c(=O)cc(N(C)c5ccccc5)oc34)cn2)CC1	-7	u
CCCn1cc2c3c(cccc31)CN(C(=O)c1cccc(C#N)c1)CC2	16	u
Cc1cccc(C(=O)NCc2nnc3cc(-c4nc(C5CC5)no4)ccn23)c1	0	i
COc1ccc(NC(=O)c2ccccc2SCc2ccc(C#N)cc2)cc1OC	x	i
Cc1ccc2nc(CO[C@H]3CN(C4CCC4)C[C@H]3F)[nH]c2c1	0	u
COc1ccc(C(=O)NCc2nnc3c(-c4nc(C(C)C)no4)cccn23)cc1F	4	32µM*
CCCCn1nc(C(=O)Nc2ccc3c(c2)CCC3)c2ccccc2c1=O	x	i
